Assay outcomes deposited in PubChem BioAssay by several laboratories.
Hits are enriched below; roughly 2.1% of the tested compounds scored in any of these assays.
Platelet DG rel: modulates dense granule release in human platelets | human platelet-rich plasma, SFLLRN dense granule ATP release, luminescence | inhibition, %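 (compounds screened at 7.5 µM in platelet-rich plasma)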 | hit rate 0.22% among 300,000 | AID 1663;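 active = mean replicate score, as percent of positive control, at or above 50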
aSyn 5UTR inh: 5' untranslated region of α-synuclein, MLPCN primary screen | AID 1813 | inhibition, % (tested at 7.5 µM) | hit rate 0.82% among 300,000 | alpha-synuclein 5'UTR reporter, inhibitor activity; in the data active = inhibition above about 60%;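 also: H4 neuroglioblastoma cells stably carrying SNCA 5'UTR luciferase fusion; 0% = DMSO wells and 100% = positive control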
HIF act: HIF pathway transcriptional activation. U2OS HRE-luciferase reporter, luminescence; normalized: DMSO 0%, desferrioxamine 100%. activation, % at 7.5 µM (by protocol). hit rate 0.32% among 300,000. AID 1910;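 active = mean activation of at least 10% of the iron chelator positive control signal, with at least half of replicates also reaching 10%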
KLF5 inhibitor: kruppel-like factor 5 inhibition; DLD-1 KLF5 promoter-luciferase reporter, luminescence; inhibition, % at 5 µM; AID 1700; hit rate 0.23% among 290,000;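 active = inhibition above a per-plate limit of that plate's mean compound inhibition plus 3 SD, cut at about 60% in these data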;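 also: 0% = DMSO wells and 100% = LY294002 at 200 µM; higher means less KLF5 promoter-driven luciferase light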
Wee1 degr inh: human Wee1 degradation inhibition, primary screen; HeLa Luc-Wee1K328M stability, luciferase luminescence; 100% = proteasome inhibitor MG132 effect; hit rate 1.2% among 220,000; P30291; reporter increase, % at 5 µM;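 active = activation above the mean of all tested compounds plus 3 SD, set per screening run, cut at about 8.8% in these data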;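 also: cells exposed to compound for 20 h before luminescence read; 0% = DMSO alone and 100% = MG132 at 30 µM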
Target sequence (P30291 whole entry K328M): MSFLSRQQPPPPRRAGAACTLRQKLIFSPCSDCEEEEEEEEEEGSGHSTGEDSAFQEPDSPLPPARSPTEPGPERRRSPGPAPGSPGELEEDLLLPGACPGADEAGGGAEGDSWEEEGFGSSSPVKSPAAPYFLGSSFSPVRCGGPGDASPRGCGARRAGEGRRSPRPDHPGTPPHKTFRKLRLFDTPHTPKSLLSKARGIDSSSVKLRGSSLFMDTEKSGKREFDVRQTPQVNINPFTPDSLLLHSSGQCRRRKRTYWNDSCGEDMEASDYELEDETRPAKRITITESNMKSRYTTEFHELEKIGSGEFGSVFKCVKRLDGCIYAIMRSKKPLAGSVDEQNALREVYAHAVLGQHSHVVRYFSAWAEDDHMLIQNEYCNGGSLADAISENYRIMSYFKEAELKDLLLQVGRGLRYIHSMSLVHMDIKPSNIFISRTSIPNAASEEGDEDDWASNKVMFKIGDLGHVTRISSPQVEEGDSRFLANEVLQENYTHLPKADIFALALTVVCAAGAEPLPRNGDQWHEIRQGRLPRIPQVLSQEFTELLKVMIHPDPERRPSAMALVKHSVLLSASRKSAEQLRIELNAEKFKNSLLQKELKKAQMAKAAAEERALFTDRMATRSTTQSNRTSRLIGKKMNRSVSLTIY
* marks the source's active call; other numbers are inactive results; . = not tested or not shown.

SMILES	Platelet DG rel	aSyn 5UTR inh	HIF act	KLF5 inhibitor	Wee1 degr inh
CCCCCN=C(N)N/N=C/c1c[nH]c2ccc(OC)cc12	-0.3	108.3*	-3.9	.	.
CNC(=S)Nc1cc(OC)c(NC(=O)c2ccco2)cc1OC	3.7	-5.2	0.3	5.7	9.9*
COc1cccc(CC(=O)NNC(=O)c2c(-c3ccccc3)noc2C)c1	11.0	3.7	-0.5	-14.2	-1.3
Cc1ccc(-c2nc(N/N=C/c3cccnc3)c3ccccc3n2)cc1	63.8*	-258.4	2.4	-119.4	-0.5
CC(=O)/C(=C\N(C)C)Sc1ccc(Cl)cc1	24.4	-8.0	-0.4	-3.6	9.1*
Cc1cccc(C)c1N=C1SC(CC(=O)Nc2c(C)cccc2C)C(=O)N1CCc1ccccn1 (centres undefined)	-2.5	67.2*	.	-8.9	1.4
CCOC(=O)C1CCN(C(=O)c2ccc3nc(-c4ccc(OC)cc4)c(-c4ccc(OC)cc4)nc3c2)CC1	4.8	13.3	-1.2	-11.0	.
CCC(C)n1c(SCC(=O)NC2CCS(=O)(=O)C2)nc2ccccc2c1=O (centres undefined)	.	-15.9	1.2	.	.
C/C(Cl)=C\Cn1c(O)c(N=NC(N)=S)c2cc(Br)ccc21	-7.2	70.1*	-0.2	-8.0	-1.0
CNC(=O)c1cc2cc(OC)ccc2oc1=O	4.5	4.0	0.1	-31.1	0.0
COc1ccc(OC)c(Nc2nc(NCc3ccco3)nc(N)c2[N+](=O)[O-])c1	-2.6	55.5	0.2	-17.2	8.9*
CS(=O)(=O)c1cccc(C(=O)N(CCc2ccccc2)Cc2cccs2)c1	-41.0	-4.5	15.0*	0.2	.
Nc1nc(-c2cc(O)ccc2[N+](=O)[O-])cc(-c2ccccc2)c1[N+](=O)[O-]	1.4	-119.7	-0.8	-44.1	.
CC(=O)n1cc(N(C(=O)CCl)c2ccccc2)c2ccccc21	-11.7	106.3*	-2.4	-15.9	0.4
CC(C)Cc1nnc(NC(=O)c2cc(-c3ccncc3)nc3ccccc23)s1	18.0	1.7	0.0	-29.6	9.2*
CC(=O)c1ccc(OCCCC(=O)N2CCN(S(=O)(=O)c3ccc(C(C)C)cc3)CC2)cc1	0.5	1.2	0.1	.	.
O=c1c2c(-c3ccccc3)csc2nc2c3ccccc3c(NCCN3CCOCC3)nn12	3.8	-31.4	-6.3	-17.0	1.0
CC(=O)Nc1nonc1NC(C)=O	2.9	-9.7	0.0	-25.2	-0.6
CCN1CCN(Cc2nc3c(c(=O)[nH]c(=O)n3C)n2Cc2ccccc2Cl)CC1	64.9*	-5.4	0.1	11.8	0.3
COC(=O)/C(=C(/F)SCC(C)=O)C(F)(F)F	4.9	-5.4	91.0*	-8.1	2.0
Nc1nc2ccccc2n1/N=C/c1ccc([N+](=O)[O-])s1	7.4	83.4*	-0.5	4.9	-1.0
COc1ccc(-n2nc(C(=O)NCC(=O)NCCCN3CCOCC3)c3ccccc3c2=O)cc1OC	10.3	9.2	-0.1	-13.7	.
O=C(NCCN1CCOCC1)c1cc(Cl)ccc1[N+](=O)[O-]	5.8	-5.6	.	3.4	-0.8
CC/C(=N\NC(=O)C1CCCC1)c1cccc(Br)c1	.	.	.	-28.6	.
CCOC(=O)c1cc2cc([N+](=O)[O-])cc(OC)c2oc1=O	2.3	5.2	-0.4	-10.3	-1.6
SMILES	Platelet DG rel	aSyn 5UTR inh	HIF act	KLF5 inhibitor	Wee1 degr inh
CCCCC(=O)OCC(=O)N1N=C(c2c[nH]c3ccccc23)C(O)C1c1ccc(OC)cc1 (centres undefined)	-4.2	-9.6	1.6	-12.2	.
O=C(Nc1cccnc1)c1cc(-c2cccc(Cl)c2)on1	-25.0	13.4	0.2	-26.1	.
Cc1ccc(/C=N/NC(=O)c2cc(-c3cccnc3)nc3ccccc23)cc1	2.6	80.9*	-0.1	-5.7	8.0
CC(=O)Nc1ccc(S(=O)(=O)NCc2nc(-c3ccc(C)cc3)no2)cc1	-0.8	-15.5	0.1	-9.1	.
COC(=O)c1ccc(CSc2nc3c(c(=O)n2-c2ccccc2)SCC3)o1	-6.0	18.7	0.1	-1.2	-2.8
COc1cc(-c2ccc(NC(=O)CN3CCCCC3)c(OC)c2)ccc1NC(=O)CN1CCCCC1	.	.	.	5.3	8.9*
COc1ccc(/C=N/n2c(C)nc3ccccc3c2=O)cc1	-0.4	-24.7	0.1	-60.6	.
Cc1nc(-c2cn[nH]c2-c2ccc(O)cc2O)cs1	1.3	-32.3	-0.1	11.9	9.0*
COc1ccc(Br)cc1CNC(=O)c1ccc2c(c1)N(C)CCS2	97.1*	7.1	0.3	2.0	.
CCC(=O)Nc1cc2nn(-c3ccc(OC)cc3)nc2cc1C	3.7	35.0	0.4	-196.4	1.4
CCn1nc(NS(=O)(=O)c2ccc(NC(C)=O)cc2)c2cc3cccc(C)c3nc21	11.4	3.2	51.2*	-33.5	.
COc1cccc(CNC(=O)CCCc2cn(C)c3ccccc23)c1	-2.1	16.0	-0.2	-20.4	.
ONC=Nc1cccc2nonc12	-5.9	-10.4	11.8*	-7.7	-1.7
CC(C)Oc1cccc(C(=O)Nc2ccc(Br)cc2F)c1	-4.6	-31.8	1.7	-153.9	9.1*
O=c1c2c(-c3ccccc3)csc2ncn1/N=C/c1cccc([N+](=O)[O-])c1O	-2.9	-8.0	-0.2	-9.0	-0.3
COc1ccc(/C=C/CN2CCCC(C(=O)c3ccc(OC)c(F)c3)C2)cc1 (centres undefined)	16.9	29.9	-0.3	-29.1	9.1*
CC(N)(C(=O)O)c1cccc(OCc2cccc(Cl)c2)c1 (centres undefined)	-4.4	-11.7	1.1	-1.8	-1.1
COC(=O)C(C#N)c1nc2ccccc2nc1N1CCN(Cc2ccc3c(c2)OCO3)CC1 (centres undefined)	55.9*	15.7	-0.2	.	.
O=Cc1c(NCCN2CCCC2)c2ccccc2[nH]c1=O	10.8	16.8	0.9	-24.7	.
CC(=O)N1c2ccc(S(=O)(=O)NCCc3ccccc3)cc2CC1C (centres undefined)	0.9	11.8	18.0*	-2.4	.
COc1ccc(C(=O)Nc2c(Cl)cc(Cl)cc2C(=O)N2CCOCC2)cc1	4.0	6.4	0.0	-31.8	8.9*
Cc1ccccc1NC(=O)C1CCN(C2=NS(=O)(=O)c3ccccc32)CC1	9.0	-15.4	0.2	-4.5	10.3*
CCOC(=O)c1c(S(=O)(=O)N2c3ccccc3CC2C)c(C)n(C)c1C (centres undefined)	7.2	18.8	0.7	-10.5	.
COC(=O)c1cc(S(=O)(=O)NCCN2CCOCC2)cn1C	-3.6	5.0	-0.3	-20.8	.
Cc1cc(C)c(S(=O)(=O)c2ccc(Cl)cc2)c(=O)[nH]1	.	0.1	-0.2	-23.8	.
CC(C)COC(=O)C(C#N)c1nc2ccccc2nc1N1CCN(Cc2ccc3c(c2)OCO3)CC1 (centres undefined)	-13.3	18.0	0.0	-18.9	-1.3
Cn1cc(/C=N/n2cnc3scc(-c4ccccc4)c3c2=O)c2ccccc21	-0.1	66.4*	0.4	-26.8	2.1
CCOC(=O)N/N=C/c1ccc(N(CC)CC)cc1O	0.1	-432.2	4.4	-32.4	-1.2
